In PubChem BioAssay (NCI):
“And” between values parts separate entries of the source, which are not always exact repeats. Equal entries are not always repeated. The panel holds about 79,000 compounds, 15% with a hit somewhere; the sample as a whole holds those more often. Where a structure was tested more than once in an assay, its records may differ in their call. The source made the active and inactive calls. Cut-off read from the data, not from the text of the source: active = growth inhibition above about 70%; inactive = the rest.

Columns and labels:
[1] = NCI Yeast Anticancer Drug Screen. Data for the rad52 strain (AID 147);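 note: 0% = growth of vehicle-treated control cultures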; details: S. cerevisiae rad52 mutant growth inhibition, stronger effect = higher value
Procedure, shortened: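 Yeast strain carrying a DNA damage repair alteration was exposed to test compounds. Growth inhibition was measured relative to vehicle-treated controls.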

[2] = NCI Yeast Anticancer Drug Screen. Data for the rad50EPP+ strain (AID 151);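 note: 0% = growth of vehicle-treated control cultures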; details: S. cerevisiae rad50 mutant strain, stronger effect = higher value
Procedure, shortened: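 Yeast strain carrying rad50 alteration (rad50EPP+) exposed to compounds; growth inhibition measured relative to vehicle-treated controls.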

[3] = NCI Yeast Anticancer Drug Screen. Data for the rad50 strain (AID 155);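 note: 0% = growth of vehicle-only cultures of the same strain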; details: S. cerevisiae rad50 strain growth inhibition, stronger effect = higher value
Procedure, shortened: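 Inhibition values express reduced yeast growth in compound-treated cultures relative to vehicle-treated controls.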

[4] = NCI Yeast Anticancer Drug Screen. Data for the rad14 strain (AID 159);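 note: 0% = growth of vehicle-treated control cultures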; details: S. cerevisiae rad14 strain growth inhibition, stronger effect = higher value
Procedure, shortened: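 A mutant yeast strain defective in DNA damage repair is treated with compound; inhibition of its growth is scored against untreated, vehicle-exposed cultures.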

[5] = NCI Yeast Anticancer Drug Screen. Data for the sgs1 mgt1 strain (AID 161);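 note: 0% = growth of cultures given vehicle only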; details: S. cerevisiae sgs1 mgt1 strain, stronger effect = higher value
Procedure, shortened: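 Percent growth inhibition was derived by comparing compound-exposed mutant yeast with vehicle-exposed cultures. The strain carries alterations in DNA damage repair.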

[6] = NCI Yeast Anticancer Drug Screen. Data for the CLN2oe strain (AID 163);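 note: 0% = growth of vehicle-only control cultures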; details: S. cerevisiae CLN2oe strain, stronger effect = higher value
Procedure, shortened: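 Yeast cells carrying a defined cell-cycle control alteration were exposed to test compounds. Growth inhibition was scored against vehicle-treated control cultures.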

[7] = NCI Yeast Anticancer Drug Screen. Data for the cln2 rad14 strain (AID 165);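 note: 0% = growth equal to vehicle treated cultures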; details: S. cerevisiae cln2 rad14 strain, stronger effect = higher value
Procedure, shortened: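 Yeast carrying cln2 and rad14 alterations (cell cycle control and DNA damage repair) were exposed to compounds. Growth inhibition was measured against vehicle-treated controls.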

[8] = NCI Yeast Anticancer Drug Screen. Data for the bub3 strain (AID 167); details: S. cerevisiae bub3 mutant strain, stronger effect = higher value
Procedure, shortened: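 Steps: expose the mutant yeast strain to compound; grow alongside vehicle-treated cultures; measure growth; express inhibition against the vehicle cultures.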

[9] = NCI Yeast Anticancer Drug Screen. Data for the wt2 strain (AID 169);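 note: 0% = growth of vehicle-treated yeast cultures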; details: S. cerevisiae wt2 strain growth inhibition, stronger effect = higher value
Procedure, shortened: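 Yeast cells were exposed to test compounds, and growth inhibition was measured relative to vehicle-treated controls.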

[10] = NCI Yeast Anticancer Drug Screen. Data for the mlh1 strain (AID 171);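 note: 0% = growth of vehicle-treated control cultures of the same strain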; details: S. cerevisiae mlh1 strain growth inhibition, stronger effect = higher value
Procedure, shortened: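 Yeast carrying a defined genetic alteration in DNA damage repair or cell cycle control were exposed to test compounds. Growth inhibition was measured relative to vehicle-treated controls.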

[11] = NCI Yeast Anticancer Drug Screen. Data for the sgs1 strain (AID 173);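 note: 0% = growth of vehicle-only control cultures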; details: S. cerevisiae sgs1 mutant, stronger effect = higher value
Procedure, shortened: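 Yeast mutant strains carrying defined defects in DNA damage repair or cell cycle control were exposed to test compounds. Growth inhibition was scored against vehicle-treated controls.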

[12] = NCI Yeast Anticancer Drug Screen. Data for the mlh1 rad18 strain (AID 175); details: S. cerevisiae mlh1 rad18 strain growth inhibition, stronger effect = higher value
Procedure, shortened: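 Growth inhibition of the yeast strain was measured after compound exposure and expressed relative to vehicle-treated controls. The strain carries defined defects in DNA damage repair.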

[13] = NCI Yeast Anticancer Drug Screen. Data for the rad18 strain (AID 177); details: S. cerevisiae rad18 mutant growth inhibition, stronger effect = higher value
Procedure, shortened: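 Yeast carrying a defined DNA damage repair alteration were exposed to compounds. Growth inhibition was expressed relative to vehicle-treated controls.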

[14] = NCI Yeast Anticancer Drug Screen. Data for the mec2-1 strain (AID 157); details: S. cerevisiae mec2-1 strain, stronger effect = higher value
Procedure, shortened: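 mec2-1 yeast strain, carrying an alteration in DNA damage repair or cell cycle control, was exposed to compounds; growth inhibition was measured relative to vehicle-treated controls.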

[15] = at 5.0 µM (retest, dose inferred, filed as 0.5)
[16] = at 50.0 µM (retest, dose inferred, filed as 5.0)

Measured: growth inhibition

CCCCCCCCCCCCCCCCP(=O)(O)OP(=O)(O)OCC1OC(n2ccc(N)nc2=O)C(O)C1O (stereo not drawn)
73.3% (active) and 8.3% (inactive): [3]; at 50.0 µM
88.3% (active) and 3.75% (inactive): [5]; at 50.0 µM
inactive: [1]; at 1.2 µM 3% | [1]; at 3.7 µM 3% | [1]; at 11.0 µM 4% | [1]; at 33.0 µM 3% | [1]; at 100.0 µM 5% | [2]; at 1.2 µM 0% | [2]; at 3.7 µM -5% | [2]; at 11.0 µM -6% | [2]; at 33.0 µM -2% | [2]; at 100.0 µM 18% | [3]; at 1.2 µM 2% | [3]; at 3.7 µM 1% | [3]; [15] -13% | [3]; at 11.0 µM 2% | [3]; at 33.0 µM 0% | [3]; [16] 10% | [3]; at 100.0 µM 3% | [4]; at 1.2 µM -2% | [4]; at 3.7 µM -1% | [4]; at 11.0 µM -1% | [4]; at 33.0 µM -1% | [4]; at 100.0 µM 1% | [5]; [15] -2% | [5]; [16] 46% | [6]; at 1.2 µM -3% | [6]; at 3.7 µM -7% | [6]; at 11.0 µM -6% | [6]; at 33.0 µM -17% | [6]; at 100.0 µM -17% | [7]; [15] 0% | [7]; [16] 6% | [7]; at 50.0 µM 59.9% and -13.4% | [8]; at 1.2 µM -1% | [8]; at 3.7 µM -2% | [8]; [15] 14% | [8]; at 11.0 µM -4% | [8]; at 33.0 µM -10% | [8]; [16] -19% | [8]; at 100.0 µM -19% | [9]; at 1.2 µM 1% | [9]; at 3.7 µM 0% | [9]; at 11.0 µM 1% | [9]; at 33.0 µM 1% | [9]; at 100.0 µM 1% | [10]; at 1.2 µM 0% | [10]; at 3.7 µM 0% | [10]; at 11.0 µM 1% | [10]; at 33.0 µM -4% | [10]; at 100.0 µM 1% | [11]; at 1.2 µM 0% | [11]; at 3.7 µM 0% | [11]; at 11.0 µM -3% | [11]; at 33.0 µM 1% | [11]; at 100.0 µM 21% | [12]; [15] -19% | [12]; [16] 26% | [13]; at 1.2 µM -1% | [13]; at 3.7 µM -2% | [13]; at 11.0 µM 3% | [13]; at 33.0 µM 0% | [13]; at 100.0 µM 11%
74% (active) and -35.4% (inactive): [12]; at 50.0 µM
76% (active) and -16.8% (inactive): [8]; at 50.0 µM

CCCCCNC(=O)c1c(O)[nH]c(=S)[nH]c1=O
inactive: [1]; at 1.2 µM -6% | [1]; at 3.7 µM -15% | [1]; at 11.0 µM 23% | [2]; at 1.2 µM -25% | [2]; at 3.7 µM -23% | [2]; at 11.0 µM -16% | [2]; at 33.0 µM 30% | [3]; at 1.2 µM 5% | [3]; at 3.7 µM 14% | [3]; [15] 61% | [3]; at 11.0 µM 64% | [14]; at 1.2 µM -14% | [14]; at 3.7 µM -5% | [14]; [15] 8% | [14]; at 11.0 µM 25% | [4]; at 1.2 µM 16% | [4]; at 3.7 µM 64% | [5]; [15] 26% | [6]; at 1.2 µM 4% | [6]; at 3.7 µM -7% | [6]; at 11.0 µM 2% | [6]; at 33.0 µM 53% | [7]; [15] 6% | [7]; [16] 60% | [7]; at 50.0 µM 61.3% | [8]; at 1.2 µM -17% | [8]; at 3.7 µM -1% | [8]; [15] 65% | [8]; at 11.0 µM 65% | [9]; at 1.2 µM -32% | [9]; at 3.7 µM -1% | [9]; at 11.0 µM 56% | [10]; at 1.2 µM 13% | [10]; at 3.7 µM 46% | [11]; at 1.2 µM -10% | [11]; at 3.7 µM 0% | [12]; [15] 42% | [12]; [16] 47% | [13]; at 1.2 µM -12% | [13]; at 3.7 µM 2% | [13]; at 11.0 µM 45%
active: [1]; at 33.0 µM 89% | [1]; at 100.0 µM 94% | [2]; at 100.0 µM 78% | [3]; at 33.0 µM 95% | [3]; [16] 93% | [3]; at 50.0 µM 88.1% | [3]; at 100.0 µM 96% | [14]; at 33.0 µM 87% | [14]; [16] 92% | [14]; at 50.0 µM 87.7% | [14]; at 100.0 µM 92% | [4]; at 11.0 µM 91% | [4]; at 33.0 µM 96% | [4]; at 100.0 µM 96% | [5]; [16] 87% | [5]; at 50.0 µM 92.2% | [6]; at 100.0 µM 83% | [8]; at 33.0 µM 87% | [8]; [16] 94% | [8]; at 50.0 µM 88.6% | [8]; at 100.0 µM 93% | [9]; at 33.0 µM 91% | [9]; at 100.0 µM 94% | [10]; at 11.0 µM 90% | [10]; at 33.0 µM 96% | [10]; at 100.0 µM 96% | [11]; at 11.0 µM 79% | [11]; at 33.0 µM 94% | [11]; at 100.0 µM 96% | [12]; at 50.0 µM 90.1% | [13]; at 33.0 µM 86% | [13]; at 100.0 µM 94%
